This passage reports Potency and activity, negative = inhibition results from PubChem BioAssay AID588579 (National Center for Advancing Translational Sciences (NCATS), 2011).

The campaign covered roughly 400,000 compounds. About 2,200 (0.55%) were called active. Entries that show only a call come without a potency. Another 1% or so got no clear call; they are omitted. This is one part of a sample in which actives are shown more often than they occur. Unmarked numbers belong to inactive results. Calls come from the whole dose curve; as a rule, active = well fitted inhibition curve with a large enough effect; inconclusive = small, poorly fitted or top-dose-only effect, or another doubt; inactive = no such curve, though single readings can be large or run the other way.
Potency is the fitted concentration of half-maximal effect.

Sequence of DNA polymerase kappa (Homo sapiens) (Q9UBT6 whole entry, looked up): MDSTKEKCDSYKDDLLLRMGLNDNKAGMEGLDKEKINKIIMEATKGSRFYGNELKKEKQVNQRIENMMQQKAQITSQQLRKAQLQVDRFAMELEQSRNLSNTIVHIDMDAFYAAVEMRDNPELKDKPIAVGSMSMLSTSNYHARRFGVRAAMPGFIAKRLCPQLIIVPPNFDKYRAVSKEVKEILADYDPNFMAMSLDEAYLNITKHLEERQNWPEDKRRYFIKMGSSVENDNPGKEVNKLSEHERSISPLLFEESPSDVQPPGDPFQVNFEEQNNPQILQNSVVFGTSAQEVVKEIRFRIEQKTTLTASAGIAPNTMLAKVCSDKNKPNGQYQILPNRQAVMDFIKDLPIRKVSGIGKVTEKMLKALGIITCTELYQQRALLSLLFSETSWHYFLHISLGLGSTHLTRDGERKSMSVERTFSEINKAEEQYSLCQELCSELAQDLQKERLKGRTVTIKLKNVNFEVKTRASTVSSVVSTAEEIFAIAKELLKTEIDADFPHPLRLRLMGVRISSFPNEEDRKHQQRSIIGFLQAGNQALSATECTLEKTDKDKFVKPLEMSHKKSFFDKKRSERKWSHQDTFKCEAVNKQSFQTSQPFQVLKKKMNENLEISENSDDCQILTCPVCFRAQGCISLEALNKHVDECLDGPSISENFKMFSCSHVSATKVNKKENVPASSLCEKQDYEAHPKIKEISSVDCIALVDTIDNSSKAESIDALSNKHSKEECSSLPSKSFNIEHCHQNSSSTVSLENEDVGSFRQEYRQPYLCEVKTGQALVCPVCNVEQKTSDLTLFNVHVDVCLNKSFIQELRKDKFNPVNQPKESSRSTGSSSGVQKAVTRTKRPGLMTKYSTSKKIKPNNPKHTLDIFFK

The assay addresses DNA polymerase kappa (Homo sapiens) (UniProt Q9UBT6). Kind of assay: qHTS for Inhibitors of Polymerase Kappa. To be noted: purified Pol kappa, fluorescent DNA synthesis assay, 10 min; series mostly up to 107 µM. As for the experimental part: The processing and repair of DNA interstrand crosslinks (ICL) in eukaryotic cells are extremely complex, potentially involving multiple DNA repair and damage tolerance pathways, including homologous recombination, nucleotide excision repair, translesion synthesis (TLS), and cell cycle checkpoints.
To that end, in a collaboration between the Oregon Health & Science University and the NIH Chemical Genomics Center a 1536-well high-throughput screen was developed. This fluorescent screen was assayed against the NIH Molecular Libraries Small Molecule Repository (MLSMR) to discover inhibitors of Pol Kappa.
NIH Chemical Genomics Center [NCGC]
NIH Molecular Libraries Probe Centers Network [MLPCN]
Assay Submitter (PI): Stephen Lloyd, Oregon Health & Science University
Three microliters of reagents (buffer in column 3 and 4 as negative control and 10 nM Pol kappa in columns 1, 2, and 5-48) were dispensed into a 1536-well black solid-bottom plate. Compounds (23 nL) were transferred via Kalypsys pin tool equipped with 1536-pin array. The plates were then incubated for 15 min at room temperature, and 1 uL substrate (50 nM final concentration) were then added to start the reaction and kinetically read twice at 0 min and 10 min on the Viewlux reader
On the technique in general: In qHTS, concentration-response curves come from the screen itself.
Take `COc1ccc(C2=Nn3c(nnc3-c3ccccc3OC)SC2)cc1OC1CCCC1`: the Potency was 39.8 µM (active).
`CN(c1ccccc1)S(=O)(=O)c1ccc(Cl)c(C(=O)OCC(=O)N2CCOCC2)c1`: the Potency entry is “inactive”.
Turning to `COc1ccc(OC)c([C@H](O)CNC(=O)CN)c1`, the activity, negative = inhibition is -13.4% [at 19.4 µM].
Regarding `COc1ccc(-c2ccnc(SCC(=O)N3CCOCC3)n2)cc1`, the Potency result was “inactive”.
On to `Cc1c(CC(=O)N2CCN(C(=O)C3COc4ccccc4O3)CC2)c(=O)oc2c(O)c(O)ccc12` (stereo unspecified), for which the Potency is 7.08 µM (active).
Turning to `COc1ccc(OC)c2sc(N3CCN(C(=O)C4COc5ccccc5O4)CC3)nc12` (stereo unspecified), the Potency result is “inactive”.
In the case of `COc1cccc(N2CC(NC(=O)/C=C\c3ccccc3)CC2=O)c1` (stereo unspecified), the Potency result is “inactive”.
On to `CN(C)C(CNC(=O)CCCOc1ccccc1)c1ccco1` (stereo unspecified), for which the Potency entry was “inactive”.
In the case of `CCN(C(=O)COC(=O)/C=C/c1nc2ccccc2s1)C1CCS(=O)(=O)C1` (stereo unspecified), the Potency entry was “inactive”.
Consider `CN(C)c1ccc(/C=C2\C=Cc3ccccc32)cc1Br`, for which the Potency result is “inactive”.
With `O=C1NN(c2ccccc2)C(=O)/C1=C/c1ccc(-c2cccc(C(=O)O)c2)o1`, the Potency is 44.7 µM (active).
As for `Cc1cc[n+](C2CCCCC2)cc1`, the Potency entry is “inactive”.
Regarding `CC(C)C1=CC2=CC[C@@H]3[C@](C)(CO)CCC[C@]3(C)C2CC1` (stereo partly specified), the Potency result was “inactive”.
On to `COc1cc2c(cc1OC)CC(=O)N(CCCN(C)C[C@H]1Cc3cc(OC)c(OC)cc31)CC2`, for which the activity, negative = inhibition was 3.96% [at 19.4 µM].
The same measure, in the same setting: next, `COc1ccc(C[C@H](N)C(=O)N[C@@H]2[C@H](O)[C@H](n3cnc4c(N(C)C)ncnc43)O[C@@H]2CO)cc1`: -1.14% [at 12 µM]; `CCCCC/C=C\C/C=C\CCCCCCCCCC(=O)O`: 1.81% [at 19.4 µM].
For the compound `O=C1CSC(=S)N1/N=C/c1ccc(O)c([N+](=O)[O-])c1`, the Potency is 28.2 µM (active).
For the compound `CCOc1ccc(NC(=O)Cn2c(C)ccc(C#N)c2=O)cc1`, the Potency result is “inactive”.
Consider `COc1cccc2c1C(=O)c1c(O)c3c(c(O)c1C2=O)CC(O)(C(C)=NNC(=O)c1ccc(Cl)c(Cl)c1)CC3OC1CC(N)C(O)C(C)O1` (stereo unspecified), for which the Potency was 17.8 µM (active).
As to `O=C(/C=C/c1ccco1)NC(=S)Nc1ccccc1Br`, the Potency was 50.1 µM (active).
Take `O=c1/c(=C/c2ccc(CNS(=O)(=O)c3ccccc3)o2)sc2n1CCN=2`: the Potency result was “inactive”.
As to `CCCCOc1ccc(C(=O)NO)cc1`, the Potency result is “inactive”.
The same measure, in the same setting: next, `CCc1ccccc1NS(=O)(=O)c1ccc2nc(-c3ccccc3)[nH]c2c1`: “inactive”; `CC[C@H](C)[C@H](NC(=O)[C@@H](N)CCC(=O)O)C(=O)N[C@@H](CC(C)C)C(=O)N[C@@H](CC(=O)O)C(=O)N[C@H](C(=O)N1CCC[C@H]1C(=O)N[C@@H](CO)C(=O)N[C@H](C(=O)O)[C@@H](C)O)C(C)C`: “inactive”; `COc1ccc(S(=O)(=O)NC(C)c2ccccc2)cc1C(=O)N1CCCCC1` (stereo unspecified): “inactive”.
Regarding `O=C(CSC(=S)N1CCOCC1)c1cc(Br)cc(Br)c1O`, the Potency is 79.4 µM (active).
Turning to `C(=Nc1ccc(/C=C/c2ccnc3ccccc23)cc1)Nc1ccc(/C=C/c2ccnc3ccccc23)cc1`, the Potency result was “inactive”.
In the case of `COCCn1c(SCC(=O)N2CCCCCC2)nc2c(c1=O)SCC2`, the Potency entry was “inactive”.
Consider `O=C1OC(C(O)CO)C(O)=C1O` (stereo unspecified), for which the Potency result was “inactive”.
Consider `Cc1cccc(NC(=O)COC(=O)c2ccccc2OCc2cccc(Br)c2)c1`, for which the Potency entry was “inactive”.
Turning to `CC(C)(O)c1ccccc1CC[C@H](SCC1(CC(=O)O)CC1)c1cccc(/C=C/c2ccc3ccc(Cl)cc3n2)c1`, the activity, negative = inhibition was -3.16% [at 19.4 µM].
For `Cc1ccc(/C=C/C(=O)OCC(=O)NCc2ccc(Cl)cc2)o1`, the Potency entry is “inactive”.
For the compound `CC(C)[C@H]1CC[C@@H](C)C[C@H]1O`, the activity, negative = inhibition is -5.92% [at 19.4 µM].
With `COc1cc2nc(N3CCCN(C)CC3)nc(NC(C)C)c2cc1OC`, the Potency entry was “inactive”.
For the compound `CCCCCCCNc1ccc(/C=C/c2ccnc3ccccc23)cc1`, the Potency entry was “inactive”.
Same read-out and setting: next, `COc1cc(OC)c2c(c1Cl)OC1(C2=O)C(O)=CC(=O)CC1C` (stereo unspecified): “inactive”.
Regarding `Nc1nc2c(nc(Cl)n2C2OC(CO)C(O)C2O)c(=O)[nH]1` (stereo unspecified), the Potency result is “inactive”.
Regarding `O=C(O)c1c(Br)c(Br)c(Br)c(Br)c1C1c2ccc(O)cc2Oc2cc(O)ccc21`, the Potency is 1.12 µM (active).
Same read-out and setting: to `COc1ccc(/C=C/C(=O)c2cc(Br)ccc(=O)c2O)cc1` belongs 25.1 µM (active).
Consider `OCCC(O)CO` (stereo unspecified), for which the Potency result was “inactive”.
For the compound `OC(CBr)C[n+]1cccc2cc(Br)ccc21` (stereo unspecified), the Potency result is “inactive”.
`O=C(Nc1cccc(C(F)(F)F)c1)c1cc(Br)cc(Br)c1O`: the activity, negative = inhibition was -0.617% [at 19.4 µM].
With `COc1ccccc1C(=O)NC(=O)COC(=O)c1ccco1`, the Potency result is “inactive”.
Turning to `CCn1ccnc1C[C@@H]1COc2ccccc2O1`, the activity, negative = inhibition was -7.82% [at 19.4 µM].
In the case of `COc1ccc(-n2c(SCC(=O)NCc3ccco3)nnc2-c2c[nH]c3ccccc23)cc1`, the Potency result was “inactive”.
As to `O=C(COC(=O)CCC(=O)c1cccs1)NCc1ccco1`, the Potency is 31.6 µM (active).
Take `Cc1c(CCO)sc[n+]1CC(=O)c1ccc2ccccc2c1`: the Potency result was “inactive”.
Still for that read-out and setting: to `O=[N+]([O-])c1cccc(/C([O-])=C(/C(=S)Nc2ccccc2F)[n+]2ccccc2)c1` belongs “inactive”; to `CC1(C)N=C(SCc2ccccc2Cl)c2ccccc2N1`, “inactive”.
With `O=C(c1csnn1)N1CCC[C@@]2(CCN(c3cccc(-c4ccccc4)c3)C2)C1`, the Potency result is “inactive”.
In the case of `CN(C)c1ccc(C=Nc2ccc(/C=C/c3ccnc4ccccc34)cc2)cc1`, the Potency result was “inactive”.
With `NNc1nnc(NN)c2ccccc12`, the activity, negative = inhibition was 2.28% [at 19.4 µM].
On the same count and under the same terms, next, `COc1ccc(C2(C#N)CCC(C(=O)O)CC2)cc1OC1CCCC1` (stereo unspecified): 1.33% [at 19.4 µM].
Take `CCC(=O)Nc1cccc(C2=NOC3(C2)C[C@@H](C(N)=O)N(C(=O)c2cc([N+](=O)[O-])cc([N+](=O)[O-])c2C)C3)c1` (stereo partly specified): the Potency result was “inactive”.
As for `Cc1nc2cnc(N3CCN(C)CC3)nc2n(C[C@H]2CCCO2)c1=O`, the Potency result is “inactive”.
As to `COc1ccccc1-n1c(=S)[nH]c2c(sc(=S)n2-c2ccc(C)cc2C)c1=O`, the Potency result is “inactive”.
Turning to `O=S(=O)(c1cc(Cl)ccc1Cl)N1CCN(Cc2ccco2)CC1`, the Potency entry was “inactive”.
On to `C=C1c2c(Cl)ccc(O)c2C(O)=C2C(=O)[C@]3(O)C(O)=C(C(N)=O)C(=O)[C@@H](N(C)C)[C@@H]3[C@@H](O)C12` (stereo partly specified), for which the Potency is 3.98 µM (active).
Regarding `Clc1ccccc1CSc1nnc(-c2ccco2)c(-c2ccco2)n1`, the Potency was 35.5 µM (active).
Take `COc1ccc2c(=O)cc(-c3ccccc3)oc2c1O`: the activity, negative = inhibition is -8.18% [at 19.4 µM].
Consider `Cc1ccc(/C([O-])=C(/C(=S)NCc2ccco2)[n+]2ccccc2)cc1[N+](=O)[O-]`, for which the Potency is 25.1 µM (active).
Still for that read-out and setting: to `COCCn1c(=O)c(CCc2ccccc2)nc2cncnc21` belongs “inactive”.
For `CC(C)(C)n1ncc2c(=O)n(Cc3ccc(C(=O)c4ccccc4)cc3)cnc21`, the Potency result is “inactive”.
The same measure, in the same setting: next, `Nc1ccc2nc3c(=O)[nH]c(=S)[nH]c3nc2c1`: 2.24 µM (active).
In the case of `C/C=C/NNC(=O)Cc1ccc(OC)cc1`, the Potency result is “inactive”.
On to `Cc1nc(SCC(=O)N2CCN(c3ccccc3)CC2)[nH]c(=O)c1C`, for which the Potency result was “inactive”.
Still for that read-out and setting: next, `C[C@@H]1O[C@@H](OC[C@H]2O[C@@H](Oc3c(-c4cccc(O)c4O)oc4cc(O)cc(O)c4c3=O)[C@H](O)[C@@H](O)[C@@H]2O)[C@H](O)[C@H](O)[C@H]1O`: 7.08 µM (active); `CCc1ccc2oc(-c3ccc(C)c(NC(=O)/C=C/c4ccco4)c3)nc2c1`: “inactive”.
With `COc1ccccc1C(=O)N/C(=C/c1ccco1)C(=O)Nc1ccc(C(=O)O)cc1`, the Potency was 50.1 µM (active).
For the compound `COc1ccc(Oc2ncc3nc(C)c(=O)n(-c4ccccc4)c3n2)cc1`, the Potency result was “inactive”.
Consider `Cc1cccc(CN2Cc3cccc4c3[C@H](C=CC4)CC2=S)c1`, for which the Potency result was “inactive”.
For `C[C@H]1CCC[C@@]2(C)CCCC[C@]12O`, the Potency result is “inactive”.
With `CCc1c2c(nc3ccc(O)cc13)-c1cc3c(c(=O)n1C2)COC(=O)[C@]3(O)CC`, the Potency entry is “inactive”.
Regarding `CC1OC(OCC2OC(Oc3c(-c4ccc(O)c(O)c4)oc4cc(O)cc(O)c4c3=O)C(O)C(O)C2O)[C@@H](O)C(O)C1O` (stereo partly specified), the Potency is 10 µM (active).
For `Cn1cccc1C(=O)N1CCC2(CC1)CN(c1cccc(-c3ccccc3)c1)C2`, the Potency result is “inactive”.
In the case of `CN1[C@H]2CC(OC(=O)[C@@H](CO)c3ccccc3)C[C@H]1[C@H]1O[C@H]12` (stereo partly specified), the activity, negative = inhibition was -3.18% [at 12 µM].
In the case of `OCC(CO)NC1C[C@](O)(CO)[C@@H](O)[C@H](O)[C@H]1O` (stereo partly specified), the Potency result was “inactive”.
For the compound `Cc1cc(N(C)C)nc(Cl)n1`, the activity, negative = inhibition was -8.53% [at 12 µM].
With `Cn1c(=O)c2ccccc2n(CC(=O)Nc2ccc3c(c2)OCCO3)c1=O`, the Potency result was “inactive”.
As for `COC1C[C@@H](O[C@@H]2C(C)C(=O)OC(C)C(C)C(O)C(C)C(=O)[C@@]3(CO3)CC(C)C(OC3OC(C)CC(N(C)C)C3O)C2C)OC(C)[C@@H]1O` (stereo partly specified), the Potency result is “inactive”.
The same measure, in the same setting: next, `Nc1nc(N)c(N=O)c(N)n1`: “inactive”; `COc1ccc(C(=O)N2CCC3(CC2)CCN(c2ccccn2)CC3)cc1`: “inactive”.
Regarding `C=C1C(=CC=C2CCC[C@@]3(C)[C@@H]2CC[C@H]3[C@H](C)CCCC(C)C)C[C@@H](O)C[C@@H]1O`, the activity, negative = inhibition was -13.8% [at 19.4 µM].
For the compound `CC(C)[C@H](CO)Nc1nc(Nc2cc(N)cc(Cl)c2)c2ncn(C(C)C)c2n1`, the activity, negative = inhibition was -6.51% [at 19.4 µM].
As to `Oc1c(C(c2ccccc2Cl)N2CCOCC2)sc2nc(-c3ccco3)nn12` (stereo unspecified), the Potency entry is “inactive”.
Take `O=C(O)C(O)[C@@](O)(Cc1ccc(O)cc1)C(=O)O` (stereo partly specified): the Potency result is “inactive”.
